Key:
Experiment in all cases: log2 ratio of Biotin-Ahx-Ub-VS probe labelling (fragment/DMSO); higher = less target engagement (more negative = stronger competition), active = hit call of the paper (q ≤ 0.05, log2 ratio ≤ -1)
Conditions in all cases: compound concentration: 200 uM; treatment time: 3 h
USP34 = USP34 (UniProt Q70CQ2)
Procedure, shortened: (§1)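 Each value is an average log2 ratio of fragment to vehicle, tested by unpaired t-test. The underlying Spectronaut label-free quantities were global-median-normalised, and only proteins with ≥2 unique peptides were included. Triplicate HEK293T lysate samples (495 µg) were exposed to fragment at 200 µM or vehicle for 3 h, then to Biotin-Ahx-Ub-VS at 0.5 µM final for 1 h, before NeutrAvidin enrichment of labelled DUBs, LysC and trypsin digestion, and diaPASEF LC-MS/MS.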

USP36 = target: T1, USP36 (UniProt Q9P275)
T1 sequence (whole entry): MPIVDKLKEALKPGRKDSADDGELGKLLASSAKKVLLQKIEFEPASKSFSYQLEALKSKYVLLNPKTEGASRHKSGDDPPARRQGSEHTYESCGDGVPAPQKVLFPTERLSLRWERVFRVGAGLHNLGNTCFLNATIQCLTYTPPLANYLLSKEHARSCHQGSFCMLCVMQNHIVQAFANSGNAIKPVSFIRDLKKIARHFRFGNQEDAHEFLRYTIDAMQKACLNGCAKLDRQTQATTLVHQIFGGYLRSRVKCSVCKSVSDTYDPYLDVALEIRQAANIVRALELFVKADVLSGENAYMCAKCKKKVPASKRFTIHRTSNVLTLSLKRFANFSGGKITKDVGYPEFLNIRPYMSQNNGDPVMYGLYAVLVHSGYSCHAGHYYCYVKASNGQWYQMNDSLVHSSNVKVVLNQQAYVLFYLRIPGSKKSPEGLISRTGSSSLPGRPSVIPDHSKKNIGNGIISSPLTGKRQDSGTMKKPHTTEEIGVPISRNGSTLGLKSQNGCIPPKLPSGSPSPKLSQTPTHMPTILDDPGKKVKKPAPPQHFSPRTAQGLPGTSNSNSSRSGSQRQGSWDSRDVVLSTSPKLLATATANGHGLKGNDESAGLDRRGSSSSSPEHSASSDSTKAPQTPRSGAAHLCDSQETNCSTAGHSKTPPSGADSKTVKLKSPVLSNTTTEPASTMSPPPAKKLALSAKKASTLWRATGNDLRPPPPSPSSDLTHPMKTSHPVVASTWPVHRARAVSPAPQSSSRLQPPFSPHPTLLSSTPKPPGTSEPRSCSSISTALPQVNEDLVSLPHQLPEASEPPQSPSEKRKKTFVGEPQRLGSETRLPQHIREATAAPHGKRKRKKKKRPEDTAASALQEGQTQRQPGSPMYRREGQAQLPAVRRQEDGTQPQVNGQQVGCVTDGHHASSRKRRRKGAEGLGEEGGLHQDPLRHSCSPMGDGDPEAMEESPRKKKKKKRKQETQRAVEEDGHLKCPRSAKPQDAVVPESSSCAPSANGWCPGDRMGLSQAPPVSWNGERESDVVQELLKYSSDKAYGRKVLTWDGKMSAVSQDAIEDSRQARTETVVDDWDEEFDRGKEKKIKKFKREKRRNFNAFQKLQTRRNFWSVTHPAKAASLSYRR
Procedure, shortened: as §1

USP38 = target: T2, USP38 (UniProt Q8NB14)
T2 sequence (whole entry): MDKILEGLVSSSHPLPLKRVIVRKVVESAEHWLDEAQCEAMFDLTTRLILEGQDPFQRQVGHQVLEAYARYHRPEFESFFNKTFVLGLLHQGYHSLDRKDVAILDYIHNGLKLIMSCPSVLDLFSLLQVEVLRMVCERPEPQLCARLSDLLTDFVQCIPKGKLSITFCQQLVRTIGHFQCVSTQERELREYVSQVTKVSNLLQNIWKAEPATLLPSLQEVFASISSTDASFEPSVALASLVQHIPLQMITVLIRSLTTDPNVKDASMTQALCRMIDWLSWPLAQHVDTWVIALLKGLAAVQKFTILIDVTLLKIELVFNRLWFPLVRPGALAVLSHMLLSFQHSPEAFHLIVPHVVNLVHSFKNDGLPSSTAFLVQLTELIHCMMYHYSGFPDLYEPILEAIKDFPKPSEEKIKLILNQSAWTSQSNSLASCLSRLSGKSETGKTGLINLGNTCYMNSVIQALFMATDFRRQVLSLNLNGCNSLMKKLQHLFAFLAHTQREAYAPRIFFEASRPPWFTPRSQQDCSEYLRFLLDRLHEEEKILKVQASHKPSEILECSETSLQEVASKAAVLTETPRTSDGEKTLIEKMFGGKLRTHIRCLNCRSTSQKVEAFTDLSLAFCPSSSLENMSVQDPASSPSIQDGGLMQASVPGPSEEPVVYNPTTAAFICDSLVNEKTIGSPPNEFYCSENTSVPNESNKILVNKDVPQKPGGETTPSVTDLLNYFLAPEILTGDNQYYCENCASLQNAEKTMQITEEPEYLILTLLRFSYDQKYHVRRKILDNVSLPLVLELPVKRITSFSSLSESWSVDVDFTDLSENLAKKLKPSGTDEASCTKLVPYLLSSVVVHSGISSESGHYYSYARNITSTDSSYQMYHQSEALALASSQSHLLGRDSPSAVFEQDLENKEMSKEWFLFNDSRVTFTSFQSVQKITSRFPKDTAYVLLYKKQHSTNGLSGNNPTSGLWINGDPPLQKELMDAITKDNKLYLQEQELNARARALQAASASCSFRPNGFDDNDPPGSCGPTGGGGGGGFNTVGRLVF
Procedure, shortened: as §1

USP39 = target: T3, USP39 (UniProt Q53GS9)
T3 sequence (whole entry): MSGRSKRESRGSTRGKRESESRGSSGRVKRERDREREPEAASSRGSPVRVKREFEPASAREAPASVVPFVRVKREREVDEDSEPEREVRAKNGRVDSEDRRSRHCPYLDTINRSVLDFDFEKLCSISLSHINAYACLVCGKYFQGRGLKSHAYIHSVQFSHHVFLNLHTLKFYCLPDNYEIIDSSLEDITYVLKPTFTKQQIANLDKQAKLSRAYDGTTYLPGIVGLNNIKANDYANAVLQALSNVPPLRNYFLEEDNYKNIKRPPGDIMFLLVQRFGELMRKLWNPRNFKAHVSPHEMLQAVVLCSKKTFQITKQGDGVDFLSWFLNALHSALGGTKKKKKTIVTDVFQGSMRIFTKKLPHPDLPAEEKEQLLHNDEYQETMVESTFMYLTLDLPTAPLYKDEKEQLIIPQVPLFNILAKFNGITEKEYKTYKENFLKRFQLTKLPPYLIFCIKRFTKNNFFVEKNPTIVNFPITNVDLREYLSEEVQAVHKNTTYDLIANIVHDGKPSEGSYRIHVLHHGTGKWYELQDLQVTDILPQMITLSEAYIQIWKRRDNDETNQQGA
Procedure, shortened: as §1

USP4 = target: T4, USP4 (UniProt Q13107)
T4 sequence (whole entry): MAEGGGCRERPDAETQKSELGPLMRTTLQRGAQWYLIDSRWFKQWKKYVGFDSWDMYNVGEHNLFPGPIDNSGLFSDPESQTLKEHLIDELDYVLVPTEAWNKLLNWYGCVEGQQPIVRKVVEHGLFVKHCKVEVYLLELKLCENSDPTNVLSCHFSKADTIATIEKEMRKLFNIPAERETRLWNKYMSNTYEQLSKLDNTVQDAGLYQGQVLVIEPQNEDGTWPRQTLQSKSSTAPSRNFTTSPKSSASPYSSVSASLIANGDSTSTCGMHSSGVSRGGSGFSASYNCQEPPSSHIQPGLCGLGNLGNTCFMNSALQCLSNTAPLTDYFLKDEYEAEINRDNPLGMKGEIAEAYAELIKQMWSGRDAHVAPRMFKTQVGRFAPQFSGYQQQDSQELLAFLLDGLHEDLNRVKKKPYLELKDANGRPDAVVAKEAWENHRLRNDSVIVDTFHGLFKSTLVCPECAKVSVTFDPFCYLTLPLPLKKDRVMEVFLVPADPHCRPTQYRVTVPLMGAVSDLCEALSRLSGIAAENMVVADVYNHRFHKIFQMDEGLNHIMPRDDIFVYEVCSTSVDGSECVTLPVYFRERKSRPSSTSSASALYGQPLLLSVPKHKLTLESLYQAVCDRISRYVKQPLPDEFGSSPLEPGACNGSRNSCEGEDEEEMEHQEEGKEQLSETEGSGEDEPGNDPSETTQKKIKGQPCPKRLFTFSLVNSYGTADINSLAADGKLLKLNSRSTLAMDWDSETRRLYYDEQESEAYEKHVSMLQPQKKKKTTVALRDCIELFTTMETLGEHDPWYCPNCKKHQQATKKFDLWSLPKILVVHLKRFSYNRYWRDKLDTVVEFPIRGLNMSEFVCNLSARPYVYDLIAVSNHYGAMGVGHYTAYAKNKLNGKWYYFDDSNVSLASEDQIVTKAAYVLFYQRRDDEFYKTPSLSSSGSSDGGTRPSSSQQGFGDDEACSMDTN
Procedure, shortened: as §1

Measured: log2 ratio of Biotin-Ahx-Ub-VS probe labelling

USP34, sequence (Q70CQ2 whole entry, the tested form may be a part): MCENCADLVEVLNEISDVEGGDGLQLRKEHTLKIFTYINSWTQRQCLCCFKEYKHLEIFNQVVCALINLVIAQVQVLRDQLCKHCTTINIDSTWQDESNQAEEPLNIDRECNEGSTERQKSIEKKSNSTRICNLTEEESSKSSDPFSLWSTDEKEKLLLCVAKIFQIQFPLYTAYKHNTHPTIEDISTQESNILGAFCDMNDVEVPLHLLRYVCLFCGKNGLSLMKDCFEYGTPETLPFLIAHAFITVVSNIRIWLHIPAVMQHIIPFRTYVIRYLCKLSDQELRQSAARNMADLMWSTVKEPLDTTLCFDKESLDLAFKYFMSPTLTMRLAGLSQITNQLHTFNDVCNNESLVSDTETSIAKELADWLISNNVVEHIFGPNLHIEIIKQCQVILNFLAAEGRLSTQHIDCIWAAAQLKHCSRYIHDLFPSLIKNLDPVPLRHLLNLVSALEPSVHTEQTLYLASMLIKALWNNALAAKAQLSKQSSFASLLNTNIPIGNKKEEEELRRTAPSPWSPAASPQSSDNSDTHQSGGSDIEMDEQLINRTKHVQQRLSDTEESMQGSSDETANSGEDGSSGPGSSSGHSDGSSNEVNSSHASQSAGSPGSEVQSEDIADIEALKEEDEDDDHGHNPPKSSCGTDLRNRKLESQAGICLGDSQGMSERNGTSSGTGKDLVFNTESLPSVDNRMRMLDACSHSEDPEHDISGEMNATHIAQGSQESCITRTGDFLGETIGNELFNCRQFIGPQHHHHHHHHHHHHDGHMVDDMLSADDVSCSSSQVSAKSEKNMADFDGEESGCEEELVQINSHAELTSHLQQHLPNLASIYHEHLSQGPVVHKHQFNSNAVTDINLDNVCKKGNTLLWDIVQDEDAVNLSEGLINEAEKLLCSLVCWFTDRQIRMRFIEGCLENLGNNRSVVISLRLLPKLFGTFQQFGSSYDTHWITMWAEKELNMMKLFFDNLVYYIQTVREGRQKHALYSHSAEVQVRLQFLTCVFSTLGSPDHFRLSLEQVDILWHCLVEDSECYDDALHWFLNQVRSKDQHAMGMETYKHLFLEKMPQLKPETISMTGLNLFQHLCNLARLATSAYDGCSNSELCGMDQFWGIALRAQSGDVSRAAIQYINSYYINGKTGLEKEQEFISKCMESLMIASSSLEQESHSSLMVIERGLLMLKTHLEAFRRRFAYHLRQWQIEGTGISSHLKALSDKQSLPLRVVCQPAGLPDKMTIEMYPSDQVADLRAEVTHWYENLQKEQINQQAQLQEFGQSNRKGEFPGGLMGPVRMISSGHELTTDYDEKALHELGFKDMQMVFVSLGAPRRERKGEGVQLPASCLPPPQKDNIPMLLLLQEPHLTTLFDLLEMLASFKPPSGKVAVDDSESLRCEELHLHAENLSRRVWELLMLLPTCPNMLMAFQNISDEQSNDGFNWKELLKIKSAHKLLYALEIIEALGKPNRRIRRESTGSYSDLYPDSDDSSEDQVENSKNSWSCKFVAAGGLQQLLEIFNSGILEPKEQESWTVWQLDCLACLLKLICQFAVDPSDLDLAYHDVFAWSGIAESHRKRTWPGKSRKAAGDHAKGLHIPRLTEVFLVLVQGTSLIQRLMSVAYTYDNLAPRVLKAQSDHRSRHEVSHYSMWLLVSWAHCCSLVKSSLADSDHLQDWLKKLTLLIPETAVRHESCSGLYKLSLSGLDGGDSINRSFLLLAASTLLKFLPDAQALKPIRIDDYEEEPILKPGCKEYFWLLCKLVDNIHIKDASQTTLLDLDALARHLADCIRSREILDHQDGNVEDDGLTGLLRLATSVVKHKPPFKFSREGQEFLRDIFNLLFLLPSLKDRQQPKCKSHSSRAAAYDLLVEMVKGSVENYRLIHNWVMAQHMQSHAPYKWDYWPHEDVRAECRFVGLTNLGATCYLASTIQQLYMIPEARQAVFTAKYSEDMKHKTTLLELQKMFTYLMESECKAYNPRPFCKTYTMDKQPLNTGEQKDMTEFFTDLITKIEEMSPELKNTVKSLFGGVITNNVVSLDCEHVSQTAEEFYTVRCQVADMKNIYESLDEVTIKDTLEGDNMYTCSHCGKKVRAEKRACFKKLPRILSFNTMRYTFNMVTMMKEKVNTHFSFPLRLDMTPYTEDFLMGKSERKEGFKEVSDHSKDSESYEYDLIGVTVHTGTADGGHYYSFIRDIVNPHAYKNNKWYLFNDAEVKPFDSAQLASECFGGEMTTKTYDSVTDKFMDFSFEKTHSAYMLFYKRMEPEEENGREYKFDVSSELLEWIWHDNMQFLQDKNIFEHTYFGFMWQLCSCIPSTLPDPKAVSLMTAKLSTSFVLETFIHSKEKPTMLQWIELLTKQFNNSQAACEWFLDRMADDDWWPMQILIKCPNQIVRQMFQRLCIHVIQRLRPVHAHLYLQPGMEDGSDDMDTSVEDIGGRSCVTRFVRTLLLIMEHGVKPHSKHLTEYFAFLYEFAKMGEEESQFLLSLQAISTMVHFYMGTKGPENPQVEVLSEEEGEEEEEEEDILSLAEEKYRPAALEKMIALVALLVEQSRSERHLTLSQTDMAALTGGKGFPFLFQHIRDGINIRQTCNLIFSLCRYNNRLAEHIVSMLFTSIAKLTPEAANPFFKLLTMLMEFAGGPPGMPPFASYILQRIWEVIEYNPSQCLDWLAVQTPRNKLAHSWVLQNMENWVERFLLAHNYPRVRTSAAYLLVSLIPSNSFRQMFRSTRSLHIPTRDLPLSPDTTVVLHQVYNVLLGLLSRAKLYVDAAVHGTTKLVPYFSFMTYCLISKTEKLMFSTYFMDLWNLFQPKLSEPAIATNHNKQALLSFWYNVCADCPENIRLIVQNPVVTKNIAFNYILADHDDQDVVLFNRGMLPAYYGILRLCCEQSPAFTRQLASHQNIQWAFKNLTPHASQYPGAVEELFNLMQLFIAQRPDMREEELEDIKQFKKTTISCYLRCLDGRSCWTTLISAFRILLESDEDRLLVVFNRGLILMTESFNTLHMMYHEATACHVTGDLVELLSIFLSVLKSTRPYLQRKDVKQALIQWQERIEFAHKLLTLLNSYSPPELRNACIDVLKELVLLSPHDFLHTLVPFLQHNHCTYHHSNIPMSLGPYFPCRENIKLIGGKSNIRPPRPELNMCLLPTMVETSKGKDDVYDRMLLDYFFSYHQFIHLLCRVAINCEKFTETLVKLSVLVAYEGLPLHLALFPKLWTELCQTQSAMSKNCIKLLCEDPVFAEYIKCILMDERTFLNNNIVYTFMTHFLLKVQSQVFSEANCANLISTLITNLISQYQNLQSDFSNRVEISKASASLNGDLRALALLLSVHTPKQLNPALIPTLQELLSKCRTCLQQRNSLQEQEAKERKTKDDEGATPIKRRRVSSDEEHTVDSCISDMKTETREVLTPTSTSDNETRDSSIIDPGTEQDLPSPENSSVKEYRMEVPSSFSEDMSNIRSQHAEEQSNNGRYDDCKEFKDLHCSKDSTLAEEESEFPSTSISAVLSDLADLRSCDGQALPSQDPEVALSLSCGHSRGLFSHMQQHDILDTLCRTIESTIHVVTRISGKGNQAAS

O=C(CCl)NCc1ccc2c(c1)OCO2
inactive: USP34 0.112 | USP36 0.129 | USP38 -0.0864 | USP39 0.0456 | USP4 0.0604
